We go through 13 compounds from PubChem BioAssay (Tox21).

Unmarked numbers belong to inactive results. Inconclusive results are not listed. Active and inactive are the calls of the source. Calls follow the shape of the dose curve; as a rule, active = well fitted curve in the direction sought with a large enough effect in the repeat runs; inconclusive = weak or mixed curves; inactive = no such curve, though single readings can be large; an effect the other way counts as inactive or inconclusive.

The nature of experiment [1]: qHTS RealTime-Glo MT Cell Viability Assay in HEK293 cells - 0 hour (AID 1224880). Also: top concentration of the series differs between compounds; nearly all actives have a fitted effect of over 45% in size. A digest of the protocol: (§1)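 600 HEK293 cells per well, dispensed already mixed with RealTime-Glo MT reagents. Compound dosing came 5 h later. The same wells were read for luminescence at 0, 8, 16, 24, 32 and 40 h of exposure at 37 C.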
For orientation: qHTS replaces the single test concentration by a dilution series.

Experiment [2] in a line: A CellTox Green Cytotoxicity Assay to monitor cytotoxicity in HEK293 cells - 32 hour (AID 1224881). Also: nearly all actives have a fitted effect of over 40% in size. A digest of the protocol:
(§2)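 Dead-cell fluorescence measured kinetically: asymmetric cyanine dye, HEK293, 600 cells/well, 5 h settle, 23 nL cpd/DMSO, 37 C, reads 0–40 h every 8 h.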

The nature of experiment [3]: A CellTox Green Cytotoxicity Assay to monitor cytotoxicity in HepG2 cells - 0 hour (AID 1224882). Also: nearly all actives have a fitted effect of over 35% in size. Put shortly: (§3)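 First, HepG2 cells (600/well) mixed with reagent were plated; second, after 5 h at 37 C they received compounds via pintool; third, fluorescence was measured at 0 h through 40 h at 8 h intervals.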
The nature of experiment [4]: A CellTox Green Cytotoxicity Assay to monitor cytotoxicity in HepG2 cells - 32 hour (AID 1224883). Also: nearly all actives have a fitted effect of over 50% in size. Also: potency is read from the fitted curve at half-maximal effect. Put shortly: as §3
Experiment [5] is described as follows: qHTS RealTime-Glo MT Cell Viability Assay in HepG2 cells - 16 hour (AID 1224885). Also: nearly all actives have a fitted effect of over 50% in size. A digest of the protocol: (§4)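 Viability was tracked continuously by NanoLuc luminescence from prosubstrate reduced by living HepG2 cells, at successive time points over 40 h of compound exposure. Cells with reagent were preincubated 5 h at 37 °C before compound addition.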
A short description of experiment [6]: qHTS RealTime-Glo MT Cell Viability Assay in HEK293 cells - 24 hour (AID 1224886). Also: nearly all actives have a fitted effect of over 50% in size. Also: potency is read from the fitted curve at half-maximal effect. As to activity change, negative = cytotoxicity: top concentration of the series differs between compounds. A digest of the protocol:
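Viability tracked continuously by luminescence as live cells reduce a prosubstrate for NanoLuc; HEK293 cells preincubated 5 h, compound-treated at 37 C, and read at 0, 8, 16, 24, 32 and 40 h.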

Experiment [7] can be described thus: qHTS RealTime-Glo MT Cell Viability Assay in HEK293 cells - 8 hour (AID 1224887). Also: nearly all actives have a fitted effect of over 50% in size. Also: potency is read from the fitted curve at half-maximal effect. As to activity change, negative = cytotoxicity: top concentration of the series differs between compounds. A digest of the protocol: as §1
Experiment [8] can be described thus: A CellTox Green Cytotoxicity Assay to monitor cytotoxicity in HEK293 cells - 16 hour (AID 1224888). Also: nearly all actives have a fitted effect of over 35% in size. A digest of the protocol: as §2
Experiment [9] can be described thus: qHTS RealTime-Glo MT Cell Viability Assay in HepG2 cells - 0 hour (AID 1224889). Also: nearly all actives have a fitted effect of over 50% in size. Put shortly:
as §4

A short description of experiment [10]: A CellTox Green Cytotoxicity Assay to monitor cytotoxicity in HepG2 cells - 8 hour (AID 1224890). Also: nearly all actives have a fitted effect of over 45% in size. A digest of the protocol:
as §3

Experiment [11] in a line: qHTS assay to identify small molecule antagonists of the estrogen receptor alpha (ER-alpha) signaling pathway using the BG1 cell line in the presence of 0.1 nM 17-beta-estradiol - cell viability counter screen (AID 1259241). Also: nearly all actives have a fitted effect of over 40% in size. Also: potency is read from the fitted curve at half-maximal effect. Put shortly: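 Live-cell protease activity (CellTiter-Fluor fluorescence, 30 min) was read in the same wells after VM7Luc4E2 cells had been exposed to compounds with 0.1 nM 17beta-estradiol for 22 hr at 37C.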

The nature of experiment [12]: qHTS assay to identify small molecule antagonists of the androgen receptor (AR) signaling pathway using the MDA cell line in the presence of 0.5 nM R1881 - cell viability counter screen (AID 1259242). Also: nearly all actives have a fitted effect of over 45% in size. Also: potency is read from the fitted curve at half-maximal effect. Put shortly: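 qHTS format. MDA-kb2 (MMTV-luc, AR/GR responsive) + cpd + 0.5 nM R1881 final, 16 hr 37C/0% CO2 → CellTiter-Fluor 30 min → fluorescence intensity.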
Experiment [13] deals with Androgen receptor (Homo sapiens) (UniProt P10275). Kind of experiment: qHTS assay to identify small molecule antagonists of the androgen receptor (AR) signaling pathway using the MDA cell line in the presence of 0.5 nM R1881 (AID 1259243). Also: nearly all actives have a fitted effect of over 50% in size. Also: potency is read from the fitted curve at half-maximal effect. Put shortly:
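Antagonist mode quantitative HTS in MDA-kb2 MMTV-luciferase cells, agonist R1881 at 0.5 nM final, 16 hr exposure at 37C and 0% CO2, luminescent detection.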

Experiment [14] in a line: qHTS assay to identify small molecule HDAC inhibitors (AID 1259364). Also: potency is read from the fitted curve at half-maximal effect.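 Also: wild-type HCT-116 cells with endogenous class I/II HDAC activity; nearly all actives have a fitted effect of over 45% in size.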 As to activity change, negative = inhibition: top concentration of the series differs between compounds. A digest of the protocol:
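Quantitative high-throughput format: overnight-seeded HCT-116 cells got compounds for 2 hr at 37C; HDAC-Glo I/II reagent added, 30 min RT, luminescence measured.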

The nature of experiment [15]: qHTS assay to identify small molecule HDAC inhibitors - cell viability counter screen (AID 1259365). Also: nearly all actives have a fitted effect of over 50% in size. Also: potency is read from the fitted curve at half-maximal effect. As to activity change, negative = cytotoxicity: series mostly up to about 92 µM. Put shortly: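 HCT-116 (wild type), 1,500 cells/well, overnight 37C/5% CO2; compound in DMSO 2hr; CellTiter-Glo 30min RT; luminescence read.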
The nature of experiment [16]: qHTS assay to identify small molecule agonists of the sonic hedgehog signaling (Shh) pathway - cell viability counter screen (AID 1259366). Also: nearly all actives have a fitted effect of over 50% in size. Also: potency is read from the fitted curve at half-maximal effect. A digest of the protocol: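 CellTiter-Fluor fluorescence read-out, 1 hr at 37C, added after 23hr compound exposure. Cells: 3T3 Gli1-Luc, an NIH/3T3 clone with stably integrated Gli1-Luc reporter, plated 4hr before compound.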
Experiment [17] is described as follows: qHTS assay to identify small molecule antagonists of the sonic hedgehog signaling (Shh) pathway - cell viability counter screen (AID 1259367). Also: nearly all actives have a fitted effect of over 55% in size. A digest of the protocol: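 Fluorescence read-out (CellTiter-Fluor, 1 hr at 37C) taken after 23 hr compound treatment of 3T3 Gli1-Luc cells stimulated with conditioned medium. Cells were seeded at 2,000 per well and pre-incubated 4 hr.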

The target in experiment [18] is Estrogen receptor (Homo sapiens) (UniProt P03372). Put plainly: qHTS assay to identify small molecule antagonists of the estrogen receptor alpha (ER-alpha) signaling pathway using the BG1 cell line in the presence of 0.1 nM 17-beta-estradiol (AID 1259244). Also: nearly all actives have a fitted effect of over 50% in size. A digest of the protocol: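 Reporter is a stably transfected luciferase under four estrogen responsive elements in VM7Luc4E2 cells expressing native full-length ER-alpha; inhibition of 0.1 nM (final) 17beta-estradiol-driven signal over 22 h is read by luminescence.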
Sequence of Estrogen receptor (Homo sapiens) (P03372 whole entry, looked up): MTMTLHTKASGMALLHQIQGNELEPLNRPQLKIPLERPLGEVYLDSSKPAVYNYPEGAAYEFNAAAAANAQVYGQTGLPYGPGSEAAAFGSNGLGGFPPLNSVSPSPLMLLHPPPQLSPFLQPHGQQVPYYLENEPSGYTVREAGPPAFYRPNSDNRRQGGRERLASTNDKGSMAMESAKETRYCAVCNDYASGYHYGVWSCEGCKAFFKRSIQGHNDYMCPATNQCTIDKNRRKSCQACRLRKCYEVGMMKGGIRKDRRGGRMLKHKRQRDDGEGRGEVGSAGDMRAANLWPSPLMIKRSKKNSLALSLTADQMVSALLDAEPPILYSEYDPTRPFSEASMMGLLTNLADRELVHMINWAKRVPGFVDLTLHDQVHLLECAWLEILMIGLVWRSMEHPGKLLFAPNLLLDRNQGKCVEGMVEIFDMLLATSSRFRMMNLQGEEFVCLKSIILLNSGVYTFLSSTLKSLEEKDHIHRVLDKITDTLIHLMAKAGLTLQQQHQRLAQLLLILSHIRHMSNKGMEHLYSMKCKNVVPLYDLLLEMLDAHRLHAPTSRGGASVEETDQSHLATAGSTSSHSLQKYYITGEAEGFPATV

The nature of experiment [19]: A CellTox Green Cytotoxicity Assay to monitor cytotoxicity in HEK293 cells - 8 hour (AID 1224884). Also: nearly all actives have a fitted effect of over 35% in size. Put shortly:
as §2
% is scaled to controls: 0 for no effect and ±100 for the full control effect.

Sequence of Androgen receptor (Homo sapiens) (P10275 whole entry, looked up): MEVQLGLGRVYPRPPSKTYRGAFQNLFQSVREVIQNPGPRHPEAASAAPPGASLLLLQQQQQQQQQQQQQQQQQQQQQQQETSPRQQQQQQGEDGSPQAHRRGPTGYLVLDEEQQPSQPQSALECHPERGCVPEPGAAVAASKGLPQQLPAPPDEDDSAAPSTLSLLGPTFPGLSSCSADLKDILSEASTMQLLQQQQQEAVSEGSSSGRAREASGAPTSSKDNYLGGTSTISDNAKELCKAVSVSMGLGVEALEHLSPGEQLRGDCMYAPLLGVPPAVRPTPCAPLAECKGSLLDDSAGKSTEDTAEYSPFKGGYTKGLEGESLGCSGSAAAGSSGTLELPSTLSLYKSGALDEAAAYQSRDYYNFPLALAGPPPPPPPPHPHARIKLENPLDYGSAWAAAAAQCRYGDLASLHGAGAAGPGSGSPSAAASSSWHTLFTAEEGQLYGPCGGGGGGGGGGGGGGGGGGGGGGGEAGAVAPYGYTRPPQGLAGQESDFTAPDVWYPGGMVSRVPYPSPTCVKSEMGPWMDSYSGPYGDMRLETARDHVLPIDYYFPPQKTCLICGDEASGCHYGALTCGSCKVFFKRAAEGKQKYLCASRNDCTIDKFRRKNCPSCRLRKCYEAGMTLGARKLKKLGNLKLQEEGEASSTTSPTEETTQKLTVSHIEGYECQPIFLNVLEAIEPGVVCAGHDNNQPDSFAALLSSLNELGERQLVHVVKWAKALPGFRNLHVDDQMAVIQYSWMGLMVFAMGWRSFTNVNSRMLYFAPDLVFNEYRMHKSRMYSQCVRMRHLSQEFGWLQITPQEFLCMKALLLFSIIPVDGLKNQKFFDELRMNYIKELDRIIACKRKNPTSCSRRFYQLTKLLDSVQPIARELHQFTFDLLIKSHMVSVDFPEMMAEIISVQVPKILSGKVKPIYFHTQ

Consider `CCN(CC)c1ccc(C(=C2C=CC(=[N+](CC)CC)C=C2)c2ccc(S(=O)(=O)O)cc2S(=O)(=O)[O-])cc1`, for which the Potency entry in experiment [1], in experiment [2], in [3], in experiment [4], in experiment [5] and in experiment [6] was “inactive” each time. The Potency result in experiment [7], in experiment [8], in [9] and in experiment [10] was “inactive” each time. Moreover, the Potency in experiment [11] was 12.2 µM (active); in experiment [12], 27.3 µM (active); in experiment [13], 9.69 µM (active); in experiment [14] it was 3.86 µM (active); in experiment [15] it was 21.7 µM (active); in experiment [16], 24.3 µM (active).
Consider `CCCCCCCCCCCCCOC(=O)CCSCCC(=O)OCCCCCCCCCCCCC`, for which the activity change, negative = cytotoxicity in [1] was -5.28% [at 15.8 µM]; in experiment [6] it was -2.9% [at 15.8 µM]; in experiment [7], -5.3% [at 15.8 µM]; in experiment [9], -15% [at 15.8 µM]; in [11] it was 6.24% [at 19 µM]; in experiment [15], 6.04% [at 19 µM]. Besides, the values for the cytotoxicity increase in experiment [2], in experiment [4] and in [10] were 13.9% [at 15.8 µM], -0.352% [at 15.8 µM] and 4.96% [at 15.8 µM], respectively. The cytotoxicity in experiment [3] is 4.63% [at 15.8 µM]. Besides, the activity change, negative = cytotoxic in [5] is -6.5% [at 15.8 µM]. In addition, the activity change in experiment [8] is 17.2% [at 15.8 µM, hits give high values]. The figures for the viability change, negative = cytotoxic in [12] and in experiment [16] were 3.47% [at 19 µM] and 2.43% [at 19 µM], respectively. Besides, in [14], the activity change, negative = inhibition is 3.35% [at 19 µM].
As to `CC(=O)NNC(C)=O`, the Potency entry in [1], in experiment [2], in [3], in experiment [4], in experiment [6] and in [7] was “inactive” throughout. Besides, the Potency result in experiment [8], in experiment [9], in [10], in experiment [11], in experiment [12] and in experiment [14] was “inactive” in each case. Also, the Potency entry in [15], in experiment [16] and in [17] was “inactive” each time.
As to `COC(=O)Nc1nc2ccc(C(=O)C3CC3)cc2[nH]1`, the Potency result in experiment [1], in [2], in experiment [3], in [5], in experiment [7] and in experiment [8] was “inactive” in each case. Besides, the Potency entry in experiment [9], in experiment [10], in [11], in [12], in [18] and in [16] was “inactive” each time. The figures for the Potency in [4] and in [14] were 0.952 µM (active) and 23.7 µM (active), respectively.
In the case of `COc1ccc(C)cc1`, the Potency entry in experiment [1], in [2], in experiment [3], in [4], in experiment [19] and in experiment [6] was “inactive” throughout. For the same compound, the Potency result in [7], in experiment [8], in [9], in experiment [10], in experiment [11] and in [12] was “inactive” throughout. The Potency result in experiment [14], in experiment [16] and in experiment [17] was “inactive” each time.
As to `Nc1nc2ccc(OC(F)(F)F)cc2s1`, the Potency entry in experiment [1], in [2], in [3], in [4], in experiment [5] and in experiment [7] was “inactive” each time. The Potency entry in experiment [8], in [9], in [10], in experiment [11], in experiment [12] and in [18] was “inactive” in each case. In addition, the Potency entry in [16] was “inactive”.
As to `CC(C)(C)NCC(O)COc1cccc2c1C[C@H](O)[C@H](O)C2` (some centres not stated), the Potency result in experiment [1], in experiment [2], in experiment [3], in [4], in [5] and in experiment [6] was “inactive” each time. Besides, the Potency result in experiment [7], in experiment [8], in [9], in experiment [10], in [11] and in experiment [12] was “inactive” each time. Moreover, the Potency result in experiment [18], in [14], in [15], in [16] and in experiment [17] was “inactive” in each case.
As to `CCC(C)(C)C(=O)O`, the Potency result in experiment [1], in experiment [2], in experiment [3], in experiment [4], in experiment [5] and in experiment [6] was “inactive” in each case. The Potency entry in experiment [7], in experiment [8], in [9], in experiment [10], in [11] and in experiment [12] was “inactive” throughout. Further, the Potency result in [13], in experiment [18], in [14], in experiment [15], in [16] and in experiment [17] was “inactive” throughout.
In the case of `CC[C@H]1OC(=O)[C@H](C)[C@@H](O[C@H]2C[C@@](C)(OC)[C@@H](O)[C@H](C)O2)[C@H](C)[C@@H](O[C@@H]2O[C@H](C)C[C@H](N(C)C)[C@H]2O)[C@](C)(O)C[C@@H](C)CN(C)[C@H](C)[C@@H](O)[C@]1(C)O`, the Potency result in [1], in experiment [2], in [3], in experiment [4], in experiment [5] and in experiment [6] was “inactive” in each case. Besides, the Potency result in experiment [7], in [8], in experiment [9], in experiment [10], in experiment [11] and in [12] was “inactive” throughout. Moreover, the Potency entry in [14], in [15] and in experiment [17] was “inactive” in each case.
For the compound `O=C(O)c1cccc(C[C@@H]2COc3ccc(OCc4nc5cc(F)ccc5s4)cc3[C@@H]2O)c1`, the Potency entry in experiment [1], in [2], in experiment [3], in [4], in experiment [19] and in experiment [6] was “inactive” in each case. Also, the Potency result in [7], in [8], in experiment [9], in [10], in experiment [11] and in experiment [12] was “inactive” each time. The Potency result in experiment [15] and in [16] was “inactive” throughout.
For `CN1C(CSCC(F)(F)F)Nc2cc(Cl)c(S(N)(=O)=O)cc2S1(=O)=O` (configuration not stated), the Potency entry in [1], in experiment [2], in experiment [3], in [4], in experiment [5] and in experiment [8] was “inactive” in each case. Moreover, the Potency entry in experiment [9], in experiment [10], in experiment [11], in experiment [12], in experiment [13] and in [18] was “inactive” throughout. In addition, the Potency entry in [14], in experiment [15], in experiment [16] and in experiment [17] was “inactive” throughout. For the same compound, the Potency is 16.9 µM (active) in experiment [6] and 19 µM (active) in [7].
Take `Cc1ccc2nc(N)[nH]c(=O)c2c1Sc1ccncc1`: the Potency entry in experiment [1], in experiment [2], in experiment [3], in experiment [4], in experiment [19] and in experiment [6] was “inactive” in each case. Also, the Potency entry in [7], in [8], in experiment [9], in experiment [10], in experiment [11] and in [12] was “inactive” each time. In addition, the Potency result in experiment [14], in experiment [15], in [16] and in [17] was “inactive” throughout.
In the case of `CNc1c2c(nn1C)CCCC2`, the Potency entry in [1], in experiment [2], in experiment [3], in experiment [4], in experiment [5] and in experiment [6] was “inactive” each time. The Potency result in experiment [7], in experiment [8], in experiment [9], in [10], in [11] and in experiment [12] was “inactive” in each case. For the same compound, the Potency result in experiment [14], in experiment [15], in experiment [16] and in [17] was “inactive” throughout.
